Assay [1] is described as follows: rapamycin-like changes in RPL19A-GFP expression – cell-based, S. cerevisiae, multiplex flow cytometry, primary screen (AID 1862; in the data active = percent of DMSO control GFP below about 86%;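 note: lower values mimic rapamycin by blocking the RPL19A rise seen in DMSO cells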). To be noted: S. cerevisiae RPL19A-GFP strain, flow cytometry fluorescence, 3 h; at 10 µM; stronger effect = lower value.
The nature of assay [2]: TOR pathway GLN3 branch reporter MEP2-GFP changes – S. cerevisiae, multiplex flow cytometry, primary screen (AID 1867;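 active = GFP response, as percent of the DMSO control, above the screen-wide mean plus 3 SD, about 139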;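 note: median GFP channel fluorescence of barcode-gated MEP2-GFP cells measured by flow cytometry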). To be noted: S. cerevisiae MEP2-GFP strain, 3 h, at 10 µM, stronger effect = higher value, 100% means same as DMSO wells. (In flow cytometry, cells or beads pass a laser one at a time.)
Assay [3] can be described thus: TOR pathway RTG branch CIT2 reporter changes – S. cerevisiae, GFP fusion, multiplex flow cytometry, primary screen (AID 1870;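 active = percent response above a set limit, the screen-wide mean plus 3 SD, cut at about 130% in these data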;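 note: barcoded CIT2-GFP strain pooled with four other GFP strains with rapamycin as positive control; median GFP fluorescence per well over plate mean of DMSO wells so 100% = DMSO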). To be noted: S. cerevisiae CIT2-GFP expression, 3 h, at 10 µM, stronger effect = higher value.
The nature of assay [4]: TOR pathway LAP4-GFP level changes – S. cerevisiae, multiplex flow cytometry, primary screen (AID 1873;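 active = GFP signal, as percent of the solvent control, above the screen mean plus 3 SD, about 149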). The settings on record: S. cerevisiae LAP4-GFP expression, 3 h, at 10 µM, stronger effect = higher value.
The nature of assay [5]: yeast AGP1-GFP level changes, GLN3 branch – cell-based, multiplex flow cytometry, S. cerevisiae, primary screen (AID 1887;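 active = GFP signal above the screen-wide mean plus 3 SD, that is over about 124.5% of the solvent control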;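 note: AGP1-GFP fusion strain of S. cerevisiae within a five-strain barcoded multiplex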). To be noted: 3 h, at 10 µM, stronger effect = higher value.
Assay [6] is described as follows: reduced mouse 2C T cell binding to pMHC/ICAM-1 vesicles – MLPCN validation set, flow cytometry, LFA-1/ICAM-1 modulator project, pilot screen (AID 2523;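 active = response below a set limit, under 55% cells CD8-positive and vesicle-bound, and CD8 cells' 90th-percentile brightness under 279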;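 for vesicle binding response: mean PE anti-B7-1 fluorescence of CD8+ cells relative to row control; 100% = QL9-loaded vesicles with DMSO vehicle in the same plate row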). To be noted: 2C mouse CD8+ T cells, at 7 µM, stronger effect = lower value; double positive events: measured here: CD8+/vesicle+ event percentage.
Assay [7] concerns the target Integrin beta-1 (Homo sapiens) + Integrin alpha-4 (Homo sapiens) (UniProt P13612+P05556). Briefly: alpha4beta1 integrin LIBS antibody binding reduction – U937 cells, HUTS-21 mAb, flow cytometry, validation set, VLA-4 allosteric modulator project, pilot screen (AID 2674;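 active = inhibition above 50%, about 3 SD of the validation set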;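 note: antibody binding induced by the VLA-4 ligand LDV present at three times its Kd; 0% = LDV ligand with antibody and no compound and 100% = antibody without LDV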). To be noted: HUTS-21 LIBS mAb binding, at 6.7 µM, stronger effect = higher value, binding induced by LDV ligand.

Assay [8] is described as follows: calorie-restriction mimetic ROS inhibitors, yeast – validation compound set, pilot screen (AID 2706;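 active = superoxide response below 65% of plate, a cut near 3 SD across the whole screen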;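 note: yeast exposed to compound for one week at 30 degrees C before staining; 100% = mean of all compound wells on the same plate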). The settings on record: S. cerevisiae aging, superoxide DHE fluorescence; at 10 µM; stronger effect = lower value.
In assay [9] the target is Beta-adrenergic receptor kinase 1 (Homo sapiens) (UniProt P25098). The assay can be described thus: GRK2 binders displacing RNA aptamer, biochemical, validation, human GRK2, bead flow cytometry (AID 488806). To be noted: bead-bound GRK2, FAM-aptamer displacement, at 10 µM, stronger effect = higher value.
Sequence of Beta-adrenergic receptor kinase 1 (Homo sapiens) (P25098 whole entry, looked up): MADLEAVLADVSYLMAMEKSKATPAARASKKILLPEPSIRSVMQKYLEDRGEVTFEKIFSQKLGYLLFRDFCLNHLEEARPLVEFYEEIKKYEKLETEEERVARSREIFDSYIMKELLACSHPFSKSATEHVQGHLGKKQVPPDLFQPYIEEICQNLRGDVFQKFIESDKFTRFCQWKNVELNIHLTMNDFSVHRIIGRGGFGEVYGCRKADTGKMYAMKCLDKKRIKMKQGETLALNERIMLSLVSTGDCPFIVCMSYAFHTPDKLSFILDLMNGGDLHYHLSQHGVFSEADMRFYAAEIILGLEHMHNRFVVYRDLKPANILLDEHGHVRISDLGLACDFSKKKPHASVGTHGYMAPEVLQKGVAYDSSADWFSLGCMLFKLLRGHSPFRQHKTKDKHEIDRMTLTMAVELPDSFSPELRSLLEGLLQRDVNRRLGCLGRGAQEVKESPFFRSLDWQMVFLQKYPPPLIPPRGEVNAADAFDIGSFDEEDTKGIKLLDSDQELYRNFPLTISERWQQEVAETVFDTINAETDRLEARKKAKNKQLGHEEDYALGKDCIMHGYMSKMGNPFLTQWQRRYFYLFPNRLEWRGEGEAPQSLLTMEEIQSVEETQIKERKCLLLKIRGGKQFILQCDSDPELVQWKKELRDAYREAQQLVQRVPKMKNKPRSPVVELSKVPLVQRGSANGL
Assay [10] addresses Beta-2 adrenergic receptor (Homo sapiens) (UniProt P07550). Briefly: agonist-induced loss of surface beta2AR – cell-based, FAP fluorogen, flow cytometry, validation set, pilot screen (AID 504459;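 active = percent response above 42, roughly 3 SD of non-fluorescent test compounds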;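 note: agonist-driven loss of surface beta2AR via internalization measured by FAP dye flow cytometry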). The settings on record: Am2.2-beta2AR cells, at 10 µM, stronger effect = higher value.
Assay [11] concerns the target AP-2 complex subunit beta (Homo sapiens) (UniProt P63010). The assay can be described thus: beta-arrestin/AP2 interaction blockers – biochemical, validation set, GST-AP2 beads, flow cytometry, pilot screen (AID 504541;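 active = inhibition above 54%, about 3 SD of non-fluorescent compounds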;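 note: AP2 carries R879A mutation and is captured from E. coli lysate; bead-bound FITC arrestin peptide fluorescence measuring arrestin peptide binding to AP2; 0% = DMSO wells and 100% = excess unlabeled arrestin peptide control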). To be noted: FITC arrestin peptide, at 10 µM, stronger effect = higher value, AP2 beta2 appendage fragment, R879A mutant.
The nature of assay [12]: cytosolic pH regulators acting via V-ATPase – S. cerevisiae, pHLuorin, HTS validation (AID 504600; in the data active = response above about 15%;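 note: plate controls were DMSO for no effect and reference compound for full effect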). The settings on record: V-ATPase proton transport, at 10 µM, stronger effect = higher value.
Assay [13] has as its system anti-desmoglein-3 scFv antibody binding to human DSG3. The assay can be described thus: blockers of pathogenic pemphigus antibody–desmoglein-3 binding – biochemical, validation compound set, bead-based, flow cytometry, pilot screen (AID 588368;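 active = binding below the plate cutoff, the plate median minus 3 SD, with a reading above zero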;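 note: signal is the median channel fluorescence of bead-bound GFP antibody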). The settings on record: Protein G beads, DSG3-Fc, scFv-GFP binding, at 10 µM, stronger effect = lower value.
The nature of assay [14]: Nile Red efflux blockade in pump-expressing yeast – validation compound set, multiplex, phenotypic, pilot screen (AID 588506;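 active = efflux inhibition above 0.42, the validation set average plus 4 SD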;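 note: Nile Red retained in cells so higher fluorescence means more efflux inhibition; 0 = negative control wells and 1 = enniatin B 25 µM full block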). To be noted: S. cerevisiae pump-expressing triplex, Nile Red efflux flow cytometry; at 10 µM; stronger effect = higher value; the pumps come from Candida albicans.
Assay [15] concerns the target ATP-binding cassette sub-family B member 6 (Homo sapiens) (UniProt Q9NP58). Briefly: blockers of ABCB6-driven porphyrin uptake – K562-ABCB6 cells, flow cytometry, validation set, pilot screen (AID 588550;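 active = inhibition above the screen-wide mean plus 3 SD, about 51%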;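 note: 0% = DMSO wells and 100% = benzethonium chloride 70 µM positive control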). The settings on record: K562-ABCB6 porphyrin accumulation, 1 h, at 10 µM, stronger effect = higher value.
Assay [16] in a line: AML differentiation inducers, ER-HoxA9 marrow cells – cell-based, GFP/MAC1 double positive, flow cytometry, validation set, primary screen (AID 588685;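 active = differentiation response of at least 50%, scaled between solvent and reference control, from cells with both markers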;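 note: compound exposure lasts four days before antibody staining and flow analysis; 0% = DMSO wells and 100% = 5 µM fulvestrant positive control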). The settings on record: stronger effect = higher value, normalized: vehicle 0, fulvestrant 100.

The source of these data is PubChem BioAssay.

Molecules are shown by their SMILES. Records with an inconclusive call do not appear. The source made the active and inactive calls.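 Rule for the calls, unless noted: active = aptamer binding inhibition above 30%, about 3 SD of noise from non-fluorescent compounds; inactive = inhibition at or below 30%.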

Sequence of Beta-2 adrenergic receptor (Homo sapiens) (P07550 whole entry, looked up): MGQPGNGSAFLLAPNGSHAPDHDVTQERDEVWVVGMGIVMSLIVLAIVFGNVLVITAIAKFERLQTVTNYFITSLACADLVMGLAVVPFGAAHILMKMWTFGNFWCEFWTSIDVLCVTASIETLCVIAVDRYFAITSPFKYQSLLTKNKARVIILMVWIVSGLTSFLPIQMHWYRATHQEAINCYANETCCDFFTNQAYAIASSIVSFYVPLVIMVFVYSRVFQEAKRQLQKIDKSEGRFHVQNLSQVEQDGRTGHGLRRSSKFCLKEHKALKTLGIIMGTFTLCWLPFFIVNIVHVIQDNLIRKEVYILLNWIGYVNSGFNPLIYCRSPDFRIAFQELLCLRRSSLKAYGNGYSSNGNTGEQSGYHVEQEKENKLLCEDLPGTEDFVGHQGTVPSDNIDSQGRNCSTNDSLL
Sequence of ATP-binding cassette sub-family B member 6 (Homo sapiens) (Q9NP58 whole entry, looked up): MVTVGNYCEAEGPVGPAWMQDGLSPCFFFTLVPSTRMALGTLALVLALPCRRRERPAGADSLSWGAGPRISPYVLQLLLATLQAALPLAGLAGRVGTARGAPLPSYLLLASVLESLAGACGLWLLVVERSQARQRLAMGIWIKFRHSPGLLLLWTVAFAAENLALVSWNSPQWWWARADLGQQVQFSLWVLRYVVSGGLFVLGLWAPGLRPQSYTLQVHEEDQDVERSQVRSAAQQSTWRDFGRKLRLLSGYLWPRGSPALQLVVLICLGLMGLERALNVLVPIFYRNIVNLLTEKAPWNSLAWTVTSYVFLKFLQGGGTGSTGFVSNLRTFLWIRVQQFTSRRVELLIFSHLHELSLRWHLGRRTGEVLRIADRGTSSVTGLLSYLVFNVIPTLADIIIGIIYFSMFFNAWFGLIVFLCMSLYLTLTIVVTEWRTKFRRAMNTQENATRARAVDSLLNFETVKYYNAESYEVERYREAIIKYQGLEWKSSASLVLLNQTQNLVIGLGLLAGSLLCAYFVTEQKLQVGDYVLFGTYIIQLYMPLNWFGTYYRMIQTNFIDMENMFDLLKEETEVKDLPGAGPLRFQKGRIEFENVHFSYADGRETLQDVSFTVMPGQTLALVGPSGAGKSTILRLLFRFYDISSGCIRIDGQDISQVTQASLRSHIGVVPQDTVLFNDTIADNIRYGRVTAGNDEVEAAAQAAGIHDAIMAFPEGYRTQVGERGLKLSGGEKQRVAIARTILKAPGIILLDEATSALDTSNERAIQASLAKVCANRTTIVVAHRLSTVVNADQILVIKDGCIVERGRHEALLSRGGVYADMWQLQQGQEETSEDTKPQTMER
Sequence of AP-2 complex subunit beta (Homo sapiens) (P63010 whole entry, looked up, the tested form may be a part, one chain of several): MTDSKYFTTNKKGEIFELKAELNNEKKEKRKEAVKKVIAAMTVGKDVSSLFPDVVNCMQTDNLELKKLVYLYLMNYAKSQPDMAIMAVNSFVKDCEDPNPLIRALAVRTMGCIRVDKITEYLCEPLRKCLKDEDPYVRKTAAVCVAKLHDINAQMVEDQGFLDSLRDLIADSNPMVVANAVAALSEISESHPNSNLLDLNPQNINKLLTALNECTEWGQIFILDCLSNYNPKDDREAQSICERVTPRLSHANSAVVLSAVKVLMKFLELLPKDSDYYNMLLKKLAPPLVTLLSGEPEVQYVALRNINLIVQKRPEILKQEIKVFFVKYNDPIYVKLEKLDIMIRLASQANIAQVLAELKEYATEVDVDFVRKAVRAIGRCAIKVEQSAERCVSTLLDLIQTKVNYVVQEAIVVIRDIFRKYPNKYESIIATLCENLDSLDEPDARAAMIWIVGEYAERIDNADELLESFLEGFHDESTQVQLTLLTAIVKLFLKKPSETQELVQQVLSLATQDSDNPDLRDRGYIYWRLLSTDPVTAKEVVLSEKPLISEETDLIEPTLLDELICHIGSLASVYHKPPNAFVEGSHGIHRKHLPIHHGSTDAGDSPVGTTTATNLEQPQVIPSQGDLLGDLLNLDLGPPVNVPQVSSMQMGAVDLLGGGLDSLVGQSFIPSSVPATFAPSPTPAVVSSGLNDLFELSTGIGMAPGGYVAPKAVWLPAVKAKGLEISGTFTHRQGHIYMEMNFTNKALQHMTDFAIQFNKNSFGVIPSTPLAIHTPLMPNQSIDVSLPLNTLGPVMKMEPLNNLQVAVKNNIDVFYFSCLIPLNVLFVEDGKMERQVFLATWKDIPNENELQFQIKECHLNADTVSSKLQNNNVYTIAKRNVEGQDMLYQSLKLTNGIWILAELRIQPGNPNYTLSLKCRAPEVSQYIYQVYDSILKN
Sequence of Integrin beta-1 (Homo sapiens) + Integrin alpha-4 (Homo sapiens) (P05556 whole entry, looked up): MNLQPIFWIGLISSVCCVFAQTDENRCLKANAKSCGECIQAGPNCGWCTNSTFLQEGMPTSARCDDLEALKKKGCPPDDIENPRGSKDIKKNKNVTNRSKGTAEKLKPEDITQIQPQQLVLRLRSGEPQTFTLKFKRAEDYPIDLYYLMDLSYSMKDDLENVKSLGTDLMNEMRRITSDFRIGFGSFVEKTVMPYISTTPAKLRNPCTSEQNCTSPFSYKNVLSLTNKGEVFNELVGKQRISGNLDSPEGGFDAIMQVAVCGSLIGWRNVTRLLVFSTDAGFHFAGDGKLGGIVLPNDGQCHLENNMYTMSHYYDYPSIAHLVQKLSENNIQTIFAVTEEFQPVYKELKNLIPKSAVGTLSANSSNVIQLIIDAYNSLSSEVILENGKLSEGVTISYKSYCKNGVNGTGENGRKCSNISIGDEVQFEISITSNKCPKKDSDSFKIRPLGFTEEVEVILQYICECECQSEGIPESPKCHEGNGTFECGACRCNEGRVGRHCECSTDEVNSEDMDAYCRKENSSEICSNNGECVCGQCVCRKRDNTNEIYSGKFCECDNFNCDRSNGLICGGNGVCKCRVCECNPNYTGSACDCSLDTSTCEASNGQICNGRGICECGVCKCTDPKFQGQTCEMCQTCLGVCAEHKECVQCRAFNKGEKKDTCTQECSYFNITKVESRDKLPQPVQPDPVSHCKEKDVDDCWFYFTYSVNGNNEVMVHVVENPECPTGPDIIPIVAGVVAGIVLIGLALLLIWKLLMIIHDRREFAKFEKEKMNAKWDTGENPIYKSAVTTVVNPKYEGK
Sequence of Integrin beta-1 (Homo sapiens) + Integrin alpha-4 (Homo sapiens) (P13612 whole entry, looked up): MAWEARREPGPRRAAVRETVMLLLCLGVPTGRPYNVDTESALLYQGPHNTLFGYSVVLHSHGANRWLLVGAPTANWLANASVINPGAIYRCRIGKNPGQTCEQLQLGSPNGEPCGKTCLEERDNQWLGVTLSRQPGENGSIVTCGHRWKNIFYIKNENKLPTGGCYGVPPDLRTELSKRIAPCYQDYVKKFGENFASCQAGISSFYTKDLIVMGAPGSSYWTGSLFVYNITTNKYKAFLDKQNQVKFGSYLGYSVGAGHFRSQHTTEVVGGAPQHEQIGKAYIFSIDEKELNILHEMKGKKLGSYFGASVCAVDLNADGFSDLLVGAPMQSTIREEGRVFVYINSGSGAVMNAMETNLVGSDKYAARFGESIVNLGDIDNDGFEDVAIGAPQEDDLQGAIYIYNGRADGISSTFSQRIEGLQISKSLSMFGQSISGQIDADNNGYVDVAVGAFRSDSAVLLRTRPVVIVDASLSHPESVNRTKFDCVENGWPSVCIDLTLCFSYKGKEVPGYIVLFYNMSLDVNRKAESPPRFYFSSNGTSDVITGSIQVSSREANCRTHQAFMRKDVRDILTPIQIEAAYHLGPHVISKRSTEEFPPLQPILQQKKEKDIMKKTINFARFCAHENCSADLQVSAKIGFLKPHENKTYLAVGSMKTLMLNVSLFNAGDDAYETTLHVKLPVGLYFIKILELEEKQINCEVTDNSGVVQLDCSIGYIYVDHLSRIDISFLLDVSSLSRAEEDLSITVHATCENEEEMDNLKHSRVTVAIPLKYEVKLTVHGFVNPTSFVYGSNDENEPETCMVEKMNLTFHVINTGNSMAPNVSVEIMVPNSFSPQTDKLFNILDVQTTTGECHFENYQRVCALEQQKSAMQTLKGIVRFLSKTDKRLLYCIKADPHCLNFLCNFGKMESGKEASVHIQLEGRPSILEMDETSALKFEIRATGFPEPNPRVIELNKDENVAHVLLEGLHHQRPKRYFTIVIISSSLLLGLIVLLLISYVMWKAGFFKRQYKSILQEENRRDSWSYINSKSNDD

As to `Cc1cccc(C)c1NC(=O)C1CCCCN1C` (stereo not given), the percent of DMSO control GFP in [1] was 102% (inactive). Also, the figures for the GFP response vs DMSO in assay [2] and in assay [4] were 104% (inactive) and 90.1% (inactive), respectively. Also, the percent response of DMSO control in assay [3] is 97.8% (inactive). The GFP response, % of DMSO in [5] was 97% (inactive). Besides, the double positive events in [6] is 62.6%. Further, in [6], the vesicle binding response is 92.5% (inactive). For the same compound, the inhibition (commonly the relative decrease from the control value, in per cent) in assay [7] is -4.6% (inactive); in assay [11], 15.4% (inactive); in assay [15], 1% (inactive). Further, the superoxide response (% of plate) in [8] is 104% (inactive). The aptamer binding inhibition in [9] is 5% (inactive). Also, the values for the response in assay [10] and in assay [12] were 10.4% (inactive) and 0.17% (inactive), respectively. Moreover, the binding (% of control) in assay [13] was 98.2% (inactive). Also, the efflux inhibition (fraction of control) in assay [14] was -0.01 (inactive). Moreover, the differentiation response in assay [16] was -1.71% (inactive).
In the case of `O=C(NC(=S)Nc1ccc2c(c1)OCCO2)c1ccccc1F`, the percent of DMSO control GFP in [1] is 103% (inactive). Also, the GFP response vs DMSO in assay [2] was 108% (inactive); in assay [4], 93% (inactive). Further, the percent response of DMSO control in assay [3] is 101% (inactive). The GFP response, % of DMSO in assay [5] is 97.7% (inactive). Moreover, in [6], the double positive events was 61.5%. The vesicle binding response in [6] was 2360% (inactive). Also, the values for the inhibition in [7], in [11] and in assay [15] were 1.12% (inactive), 7.78% (inactive) and 9% (inactive), respectively. For the same compound, the superoxide response (% of plate) in [8] was 109% (inactive). Besides, in [9], the aptamer binding inhibition is 2% (inactive). For the same compound, the values for the response in [10] and in [12] were 5.42% (inactive) and 1.01% (inactive), respectively. In addition, the binding (% of control) in [13] was 98.5% (inactive). In addition, in [14], the efflux inhibition (fraction of control) was -0.12 (inactive). The differentiation response in assay [16] was 0% (inactive).
`CC(C)CCC1(CCNC(C)c2cccs2)CCOC(C)(C)C1` (stereo not given): the percent of DMSO control GFP in [1] is 102% (inactive). Besides, the GFP response vs DMSO in [2] is 108% (inactive); in assay [4], 93.3% (inactive). For the same compound, in assay [3], the percent response of DMSO control is 97.8% (inactive). Besides, the GFP response, % of DMSO in [5] was 101% (inactive). In assay [6], this compound gave a double positive events of 58.8%. Further, the vesicle binding response in [6] is 1220% (inactive). Also, the figures for the inhibition in assay [7], in assay [11] and in assay [15] were -6.68% (inactive), 1.09% (inactive) and 2% (inactive), respectively. The superoxide response (% of plate) in assay [8] was 96.5% (inactive). Moreover, in assay [9], the aptamer binding inhibition is 0% (inactive). The response in [10] is 8.29% (inactive); in [12], -1.06% (inactive). In assay [13], the binding (% of control) is 98.5% (inactive). The efflux inhibition (fraction of control) in assay [14] was -0.17 (inactive). Further, in assay [16], the differentiation response was 1.22% (inactive).
As to `Cc1cc(C)cc(Nc2nc3c([nH]2)c(=O)n(C)c(=O)n3C)c1`, the percent of DMSO control GFP in assay [1] is 102% (inactive). Moreover, the figures for the GFP response vs DMSO in [2] and in assay [4] were 105% (inactive) and 103% (inactive), respectively. In addition, the percent response of DMSO control in [3] is 112% (inactive). Moreover, the GFP response, % of DMSO in [5] was 105% (inactive). Moreover, the double positive events in assay [6] came out at 63.9%. The vesicle binding response in assay [6] is 212% (inactive). Moreover, the inhibition is 6.95% (inactive) in [7], 61% (active) in [11] and -9% (inactive) in assay [15]. For the same compound, in assay [8], the superoxide response (% of plate) was 89.7% (inactive). For the same compound, the aptamer binding inhibition in [9] is -6% (inactive). Moreover, the response is 6.07% (inactive) in assay [10] and -8.26% (inactive) in assay [12]. Also, in [13], the binding (% of control) was 102% (inactive). The efflux inhibition (fraction of control) in assay [14] is -0.14 (inactive). In addition, in assay [16], the differentiation response was 10.1% (inactive).
In the case of `Cc1ccc(N2CCN(C(=S)c3ccc(-c4cccc([N+](=O)[O-])c4)o3)CC2)cc1`, the percent of DMSO control GFP in assay [1] is 98.1% (inactive). In addition, the GFP response vs DMSO in assay [2] was 103% (inactive); in assay [4], 126% (inactive). The percent response of DMSO control in assay [3] was 109% (inactive). For the same compound, the GFP response, % of DMSO in assay [5] was 124% (inactive). In [6], this compound came in with a double positive events of 61.7%. In assay [6], the vesicle binding response is 217% (inactive). The figures for the inhibition in assay [7], in assay [11] and in assay [15] were -4.52% (inactive), 1.79% (inactive) and 3% (inactive), respectively. Besides, the superoxide response (% of plate) in assay [8] was 89.3% (inactive). For the same compound, in assay [9], the aptamer binding inhibition is 3% (inactive). Moreover, the response in assay [10] is -41.3% (inactive); in assay [12] it was -4.54% (inactive). The binding (% of control) in assay [13] was 102% (inactive). For the same compound, the efflux inhibition (fraction of control) in assay [14] is -0.13 (inactive). Also, the differentiation response in assay [16] is -9.91% (inactive).
